# Test results as given in PubChem BioAssay AID1159580 (chemical genetic matrix, 2015).
# Where “and” joins values, the source holds several entries; their conditions need not be identical. Equal entries are not always repeated. Out of some 5,500 compounds screened, about 2,000 (36%) were called active. About 18% were inconclusive and are not listed. No stated cut-off is given here; in the data, active means normalized growth mostly below about 0.91 (no sharp cut-off); inconclusive means no clear call, values can overlap the other calls; inactive means mostly above about 0.92. The list shows a part of the results.
# Test: chemical genetic growth profiling, strain panel (AID 1159580);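 further: tested at 20 µM; growth read once vehicle control cultures reached saturation at 30 °C; 1 = growth at the plate median or of vehicle wells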
# Conditions: S. cerevisiae deletion strains, growth OD
compound,measurement,setting,value
CC(C)(C)CC(C)(C)c1ccc(OCCOCC[N+](C)(C)Cc2ccccc2)cc1,normalized growth,"locus YAL013W, strain DEP1, stronger effect = lower value",0.983 (inactive)
same,normalized growth,"locus YAL021C, strain ccr4, stronger effect = lower value",0.0688 (active)
same,normalized growth,"locus YAL026C, strain drs2, stronger effect = lower value",0.0657 (active)
same,normalized growth,"locus YAL030W, strain snc1, stronger effect = lower value",0.0593 (active)
same,normalized growth,"locus YBL061C, strain skt5, stronger effect = lower value",0.0642 (active)
same,normalized growth,"locus YBR009C, strain hhf1, stronger effect = lower value",0.0641 (active)
same,normalized growth,"locus YBR021W, strain FUR4, stronger effect = lower value",0.749 (active)
same,normalized growth,"locus YBR023C, strain chs3, stronger effect = lower value",0.0641 (active)
same,normalized growth,"locus YBR171W, strain sec66, stronger effect = lower value",0.0804 (active)
same,normalized growth,"locus YBR229C, strain ROT2, stronger effect = lower value",1.02 (inactive)
same,normalized growth,"locus YBR231C, strain swc5, stronger effect = lower value",0.0684 (active)
same,normalized growth,"locus YBR279W, strain paf1, stronger effect = lower value",0.0627 (active)
same,normalized growth,"locus YCL011C, strain gbp2, stronger effect = lower value",0.0631 (active)
same,normalized growth,"locus YCL016C, strain dcc1, stronger effect = lower value",0.0699 (active)
same,normalized growth,"locus YCL029C, strain bik1, stronger effect = lower value",0.986 (inactive)
same,normalized growth,"locus YCL069W, strain vba3, stronger effect = lower value",0.0614 (active)
same,normalized growth,"locus YCR088W, strain abp1, stronger effect = lower value",0.0617 (active)
same,normalized growth,"locus YDL005C, strain med2, stronger effect = lower value",0.0736 (active)
same,normalized growth,"locus YDL035C, strain GPR1, stronger effect = lower value",1.01 (inactive)
same,normalized growth,"locus YDL040C, strain nat1, stronger effect = lower value",0.0719 (active)
same,normalized growth,"locus YDL074C, strain BRE1, stronger effect = lower value",0.954 (inactive)
same,normalized growth,"locus YDL101C, strain DUN1, stronger effect = lower value",0.988 (inactive)
same,normalized growth,"locus YDL134C, strain PPH21, stronger effect = lower value",0.995 (inactive)
same,normalized growth,"locus YDL185W, strain tfp1, stronger effect = lower value",1 (inactive)
same,normalized growth,"locus YDL192W, strain arf1, stronger effect = lower value",0.976 (inactive)
same,normalized growth,"locus YDR001C, strain nth1, stronger effect = lower value",0.0593 (active)
same,normalized growth,"locus YDR069C, strain doa4, stronger effect = lower value",0.0664 (active)
same,normalized growth,"locus YDR101C, strain arx1, stronger effect = lower value",0.991 (inactive)
same,normalized growth,"locus YDR137W, strain rgp1, stronger effect = lower value",0.0931 (active)
same,normalized growth,"locus YDR150W, strain NUM1, stronger effect = lower value",1 (inactive)
same,normalized growth,"locus YDR159W, strain sac3, stronger effect = lower value",0.1 (active)
same,normalized growth,"locus YDR162C, strain NBP2, stronger effect = lower value",0.911 (inactive)
same,normalized growth,"locus YDR195W, strain ref2",0.158 (active)
same,normalized growth,"locus YDR297W, strain sur2, stronger effect = lower value",0.0635 (active)
same,normalized growth,"locus YDR318W, strain mcm21, stronger effect = lower value",0.997 (inactive)
same,normalized growth,"locus YDR334W, strain swr1, stronger effect = lower value",0.0662 (active)
same,normalized growth,"locus YDR335W, strain msn5, stronger effect = lower value",0.0594 (active)
same,normalized growth,"locus YDR388W, stronger effect = lower value",1 (inactive)
same,normalized growth,"locus YDR392W, strain spt3, stronger effect = lower value",0.0804 (active)
same,normalized growth,"locus YDR502C, strain sam2, stronger effect = lower value",0.988 (inactive)
same,normalized growth,"locus YEL003W, strain gim4, stronger effect = lower value",0.0568 (active)
same,normalized growth,"locus YEL037C, strain rad23, stronger effect = lower value",0.0591 (active)
same,normalized growth,"locus YEL061C, strain CIN8 (second series), stronger effect = lower value",0.0651 (active)
same,normalized growth,"locus YEL061C, strain CIN8, stronger effect = lower value",0.999 (inactive)
same,normalized growth,"locus YER015W, strain faa2, stronger effect = lower value",0.0671 (active)
same,normalized growth,"locus YER016W, strain bim1, stronger effect = lower value",0.0697 (active)
same,normalized growth,"locus YER110C, stronger effect = lower value",0.992 (inactive)
same,normalized growth,"locus YER111C, strain swi4, stronger effect = lower value",0.0727 (active)
same,normalized growth,"locus YER155C, strain BEM2 (second series), stronger effect = lower value",0.0937 (active)
same,normalized growth,"locus YER155C, strain BEM2, stronger effect = lower value",1.03 (inactive)
same,normalized growth,"locus YER167W, strain BCK2, stronger effect = lower value",1.02 (inactive)
same,normalized growth,"locus YFR010W, strain ubp6, stronger effect = lower value",0.0726 (active)
same,normalized growth,"locus YGL078C, strain dbp3, stronger effect = lower value",0.988 (inactive)
same,normalized growth,"locus YGL086W, strain mad1, stronger effect = lower value",0.984 (inactive)
same,normalized growth,"locus YGL167C, strain pmr1, stronger effect = lower value",0.837 (active)
same,normalized growth,"locus YGL173C, strain kem1, stronger effect = lower value",0.0679 (active)
same,normalized growth,"locus YGL227W, strain vid30, stronger effect = lower value",0.0676 (active)
same,normalized growth,"locus YGL240W, strain doc1, stronger effect = lower value",0.0832 (active)
same,normalized growth,"locus YGL248W, strain PDE1, stronger effect = lower value",0.99 (inactive)
same,normalized growth,"locus YGL253W, strain hxk2, stronger effect = lower value",0.058 (active)
same,normalized growth,"locus YGR078C, strain PAC10, stronger effect = lower value",0.917 (inactive)
same,normalized growth,"locus YGR135W, strain pre9, stronger effect = lower value",0.994 (inactive)
same,normalized growth,"locus YGR252W, strain gcn5, stronger effect = lower value",0.98 (inactive)
same,normalized growth,"locus YHR013C, strain ard1, stronger effect = lower value",0.119 (active)
same,normalized growth,"locus YHR027C, strain rpn1, stronger effect = lower value",0.0623 (active)
same,normalized growth,"locus YHR030C, strain SLT2, stronger effect = lower value",0.995 (inactive) and 0.14 (active)
same,normalized growth,"locus YHR079C, strain IRE1 (second series), stronger effect = lower value",0.991 (inactive)
same,normalized growth,"locus YHR079C, strain IRE1, stronger effect = lower value",0.167 (active)
same,normalized growth,"locus YHR094C, strain hxt1, stronger effect = lower value",0.985 (inactive)
same,normalized growth,"locus YHR129C, strain ARP1, stronger effect = lower value",0.994 (inactive)
same,normalized growth,"locus YHR142W, strain chs7, stronger effect = lower value",0.0755 (active)
same,normalized growth,"locus YHR200W, strain rpn10, stronger effect = lower value",0.993 (inactive)
same,normalized growth,"locus YIL066C, strain RNR3, stronger effect = lower value",0.994 (inactive)
same,normalized growth,"locus YIL073C, strain SPO22, stronger effect = lower value",0.865 (inactive)
same,normalized growth,"locus YIL125W, strain kgd1, stronger effect = lower value",0.991 (inactive)
same,normalized growth,"locus YIR030C, strain dcg1, stronger effect = lower value",0.985 (inactive)
same,normalized growth,"locus YJL092W, strain hpr5, stronger effect = lower value",0.0645 (active)
same,normalized growth,"locus YJL095W, strain BCK1 (second series), stronger effect = lower value",0.0585 (active)
same,normalized growth,"locus YJL095W, strain BCK1, stronger effect = lower value",0.912 (inactive) and 0.258 (active)
same,normalized growth,"locus YJL115W, strain asf1, stronger effect = lower value",0.0787 (active)
same,normalized growth,"locus YJL129C, strain trk1, stronger effect = lower value",0.079 (active)
same,normalized growth,"locus YJL134W, strain LCB3, stronger effect = lower value",1 (inactive)
same,normalized growth,"locus YJL154C, strain vps35, stronger effect = lower value",0.0655 (active)
same,normalized growth,"locus YJL164C, strain tpk1, stronger effect = lower value",0.0649 (active)
same,normalized growth,"locus YJL166W, strain qcr8, stronger effect = lower value",0.0654 (active)
same,normalized growth,"locus YJL168C, strain set2, stronger effect = lower value",0.999 (inactive)
same,normalized growth,"locus YJL187C, strain SWE1 (second series), stronger effect = lower value",0.989 (inactive)
same,normalized growth,"locus YJL187C, strain SWE1, stronger effect = lower value",0.0616 (active)
